ALOX15 inhib: 15-hLO (ALOX15) enzyme inhibition | purified 15hLO-1, xylenol orange hydroperoxide absorbance | Potency, µM (doses to about 57.1 µM), for inactives: at the highest dose activity change, negative = inhibition, most hits filed as inhibitors | 1.4% of 74,000 active; note: potency is the fitted concentration of half-maximal effect; % is set by controls: 0 for no effect and ±100 for the full control effect; nearly all actives have a fitted effect of over 55% in size
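Purified human 15hLO-1 (40 nM) in 25 mM Hepes pH 7.5, 0.01% Triton X-100, preincubated 15 min RT with compound, then 50 uM arachidonic acid for 6 min. Hydroperoxide read by ferrous/xylenol orange, 30 min; 573/405 nm absorbance ratio gave progress.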
DNA Pol III inh: DNA polymerase III holoenzyme inhibition; 0.25% of 71,000 active; reconstituted DNA polymerase III holoenzyme replication, biochemical; Potency, µM (series often up to 57.1 µM), without a hit: at the top dose activity change, negative = inhibition; note: potency is the fitted concentration of half-maximal effect; % is set by controls: 0 for no effect and ±100 for the full control effect
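Reconstituted *E. coli* holoenzyme (0.35 nM Pol III, 1 nM beta, 154 nM SSB, 2 nM primase) was preincubated with compound for 15 min at RT. Synthesis on 1.4 nM ssM13Gori ran 35 min, then was stopped with PicoGreen/EDTA and read as dsDNA fluorescence.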
BRCT inh green: blocks human BRCA1 BRCT binding to phosphopeptide, green readout; AID 875; 0.05% of 75,000 active; Potency, µM (top dose mostly 76.9 µM), for inactives: top-dose activity change, negative = inhibition, most hits filed as inhibitors; P38398; BRCA1 BRCT-phosphopeptide binding, green fluorescence polarization;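 note: potency is the fitted concentration of half-maximal effect; plate controls were peptide without protein for full effect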
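Compounds were incubated for 12 min at room temperature with a complex of 100 nM fluorescein-tagged pBACH1 decapeptide and 250 nM His-tagged BRCT protein. Buffer was phosphate pH 7.3 with EDTA, DTT and Tween 20. Disruption of binding lowers the polarization signal.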
Tau filament bind: binds recombinant human tau filaments. P10636. recombinant tau filaments, thioflavin S fluorescence, 15 h; filaments grown with octadecylsulfate alongside compound. Potency, µM (highest dose often 57.1 µM), for inactives: top-dose activity change, negative = inhibition. 2% of 71,000 active;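 note: potency is the fitted concentration of half-maximal effect; % is set by controls: 0 for no effect and ±100 for the full control effect; actives lower thioflavin S fluorescence by blocking filaments or displacing dye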
Target sequence (P10636 whole entry, looked up): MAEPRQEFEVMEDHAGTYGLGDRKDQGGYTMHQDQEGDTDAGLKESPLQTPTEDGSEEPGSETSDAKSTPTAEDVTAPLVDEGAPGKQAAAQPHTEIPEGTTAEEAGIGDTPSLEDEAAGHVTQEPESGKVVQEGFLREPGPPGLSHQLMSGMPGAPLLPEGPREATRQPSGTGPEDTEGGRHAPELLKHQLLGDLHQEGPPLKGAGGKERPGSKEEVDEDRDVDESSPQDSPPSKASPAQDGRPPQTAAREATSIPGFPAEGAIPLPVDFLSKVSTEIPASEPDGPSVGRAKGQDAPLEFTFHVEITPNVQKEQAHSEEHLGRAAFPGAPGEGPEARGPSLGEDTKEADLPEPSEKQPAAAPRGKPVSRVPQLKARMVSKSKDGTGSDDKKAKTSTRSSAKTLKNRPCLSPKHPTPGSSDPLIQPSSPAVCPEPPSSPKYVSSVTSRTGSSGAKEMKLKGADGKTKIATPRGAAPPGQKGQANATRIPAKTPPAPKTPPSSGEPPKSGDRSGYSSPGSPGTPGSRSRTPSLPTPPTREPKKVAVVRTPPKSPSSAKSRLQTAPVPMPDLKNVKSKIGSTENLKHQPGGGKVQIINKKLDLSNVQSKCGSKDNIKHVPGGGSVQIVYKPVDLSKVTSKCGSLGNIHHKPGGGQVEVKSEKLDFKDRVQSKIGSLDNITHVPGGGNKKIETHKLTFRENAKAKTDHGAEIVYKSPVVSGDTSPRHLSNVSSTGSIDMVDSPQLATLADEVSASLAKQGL
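Recombinant tau protein (human, 1 uM final) plus 30 uM ODS in HEPES pH 7.4 with NaCl, DTT and thioflavine S. Compound present from the start; fluorescence at 510 nm after 15 h, 37 C.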
BRCT PPI red: BRCT-phosphoprotein interaction inhibition (red fluorophore); P38398; BRCT-phosphopeptide binding, red fluorescence polarization; Potency, µM (doses to about 76.9 µM), for the others: top-dose activity change, negative = inhibition, usual class: inhibitors; 0.03% of 75,000 active; note: % is set by controls: 0 for no effect and ±100 for the full control effect
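Fluorescence polarization: 100 nM His-tagged BRCA1 BRCT with 100 nM TAMRA-labelled phospho-BACH1 decapeptide, phosphate buffer pH 7.3 with 150 mM NaCl, DTT, 0.01% Tween 20; 12 min RT. Binding inhibition seen as FP decrease.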
TsaE inh: displaces an ADP probe from E. coli YjeE (TsaE). P0AF67. purified YjeE enzyme, qHTS inhibition assay. Potency, µM. 0.05% of 71,000 active. AID 605
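Fluorescence polarization of a BODIPY Texas Red–ADP probe (2 uM) bound to purified YjeE (10 uM) was read after 15 min room-temperature incubation with compounds. Loss of polarization marks inhibitors; ADP serves as titrated control.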
An asterisk follows results filed as active; ! = not confirmed by another sample; [ ] = remark or other dose. Sampled rows, rich in hits. Any-hit rate of the full collection: about 3.3%. Calls come from the whole dose curve; as a rule, active = well fitted curve in the direction sought with a large enough effect; inconclusive = small, poorly fitted or top-dose-only effect, or another doubt; inactive = no such curve, though single readings can be large; an effect the other way counts as inactive or inconclusive.

For Cc1c2cc[n+](CCN3CCCCC3)cc2c(C)c2c1[nH]c1ccc(O)cc12 the results were ALOX15 inhib 26%[11.4 µM], DNA Pol III inh 2.5µM*, BRCT inh green -5%[15.4 µM], Tau filament bind 4µM*, BRCT PPI red 0%[15.4 µM] and TsaE inh inactive.
`O=C(Nc1ccc2c(c1)OCCO2)c1ccc2nccnc2c1` gave ALOX15 inhib 4%, DNA Pol III inh -3%, BRCT inh green -1%, Tau filament bind -5%, BRCT PPI red 0% and TsaE inh inactive.
Screening C#CCCCO/N=C1/C[C@@H](O)[C@@H](O)[C@@H]2[C@@H]3C(=O)N(Cc4ccccc4)C(=O)[C@H]3CC[C@@H]12 returned ALOX15 inhib 2%[11.4 µM], BRCT inh green 0%[15.4 µM] and BRCT PPI red -2%[15.4 µM].
Cc1nn2cc(-c3ccc(-c4ccccc4)cc3)nc2s1 was read as ALOX15 inhib 3%, DNA Pol III inh 2%, BRCT inh green 3%, Tau filament bind -1%, BRCT PPI red 1% and TsaE inh inactive.
`O=C(Nc1ccc2c(c1)OCO2)C1Cc2ccccc2CN1S(=O)(=O)c1cccs1` (stereo unspecified) gave ALOX15 inhib inconclusive, DNA Pol III inh -8%, BRCT inh green 2%, Tau filament bind 25µM*, BRCT PPI red -4% and TsaE inh inactive.
Screening S=C([S-])NCCNC(=S)[S-].[Zn+2] returned ALOX15 inhib 13µM*, DNA Pol III inh 0.4µM*, BRCT inh green 0%, Tau filament bind 15%, BRCT PPI red -26% and TsaE inh inactive.
`O=S(=O)(O)c1cc(N=[N+]([O-])c2cc(S(=O)(=O)O)c3ccccc3c2)cc2ccccc12` gave ALOX15 inhib 4µM*, DNA Pol III inh -15%[11.4 µM], BRCT inh green 0%[15.4 µM], Tau filament bind 2%[11.4 µM], BRCT PPI red -3%[15.4 µM] and TsaE inh inactive.
For O=C(O)CC1(CC(=O)O)Nc2ccccc2SC1=O the results were ALOX15 inhib -6%[11.4 µM], DNA Pol III inh -9%[11.4 µM], BRCT inh green 2%[15.4 µM], Tau filament bind 7%[11.4 µM], BRCT PPI red -3%[15.4 µM] and TsaE inh inactive.
For Clc1ccc(-c2nnc(N3CCCC3)nn2)cc1 the results were ALOX15 inhib -19%, DNA Pol III inh 0%, BRCT inh green -2%, Tau filament bind 13µM*, BRCT PPI red 0% and TsaE inh inactive.
CC(C)CNC(=O)COc1ccc2c3c(c(=O)oc2c1)CCC3 was read as ALOX15 inhib -8%, DNA Pol III inh -2%, BRCT inh green -1%, Tau filament bind 10%, BRCT PPI red 0% and TsaE inh inactive.
Screening CCN(CC)CCC[C@H](C)Nc1c2ccc(Cl)cc2nc2ccc(OC)cc12 returned ALOX15 inhib -4%[25.6 µM], DNA Pol III inh 32µM*!, BRCT inh green inconclusive, BRCT PPI red -1%[34.4 µM] and TsaE inh inactive.
CC1=CC2=C(OC1N(C)C)c1cccc3cccc(c13)C2=O (stereo unspecified) was read as ALOX15 inhib 7.9µM*, DNA Pol III inh inconclusive, BRCT inh green -9%, Tau filament bind 14%, BRCT PPI red -2% and TsaE inh inactive.
For Cc1ccccc1Cn1c(=N)n(CC(O)c2ccco2)c2ccccc21 (stereo unspecified) the results were ALOX15 inhib 5%, DNA Pol III inh -8%, BRCT inh green -2%, Tau filament bind 16µM*, BRCT PPI red -1% and TsaE inh inactive.
Screening COc1ccc2[nH]cc(CCNc3cc(-c4ccc5c(c4)OCO5)ncn3)c2c1 returned ALOX15 inhib 13µM*, DNA Pol III inh -8%, BRCT inh green -4%, Tau filament bind inconclusive, BRCT PPI red -2% and TsaE inh inactive.
Screening CN(C)C[C@H]1CCC2=C(C1=O)C(c1ccc(Cl)c(Cl)c1)C1=C(CC[C@H](CN(C)C)C1=O)O2 returned ALOX15 inhib 14%[11.4 µM], DNA Pol III inh -9%[11.4 µM], BRCT inh green -1%[15.4 µM], Tau filament bind 7%[11.4 µM], BRCT PPI red -2%[15.4 µM] and TsaE inh inactive.
For COCCn1c(=O)c(-c2cc(F)cc(F)c2)nc2cnc(Oc3ccccc3)nc21 the results were ALOX15 inhib -10%, DNA Pol III inh -8%, BRCT inh green 1%, Tau filament bind inconclusive, BRCT PPI red 0% and TsaE inh inactive.
Fc1cccc(Cl)c1/C=N\N=C1c2ccccc2-c2ccccc21 was read as ALOX15 inhib -1%[11.4 µM], DNA Pol III inh -8%[11.4 µM], BRCT inh green 1%[15.4 µM], Tau filament bind 4µM*, BRCT PPI red -1%[15.4 µM] and TsaE inh inactive.
`COc1ccc(-c2nc3cnc(N(C)C)nc3n(C[C@H]3CCCO3)c2=O)cc1` gave ALOX15 inhib -3%, DNA Pol III inh -11%, BRCT inh green -2%, Tau filament bind 424%, BRCT PPI red 1% and TsaE inh inactive.
`CCc1ccc(NC(=O)Nc2cccs2)cc1` gave ALOX15 inhib 25µM*, DNA Pol III inh -5%, BRCT inh green -4%, Tau filament bind 25µM*, BRCT PPI red 0% and TsaE inh inactive.
`COc1ccc([C@H]2Sc3ccccc3N(CCN(C)C)C(=O)[C@H]2OC(C)=O)cc1` gave ALOX15 inhib 4%[25.6 µM], DNA Pol III inh -10%[25.6 µM], BRCT inh green 0%[34.4 µM], Tau filament bind 1%[25.6 µM], BRCT PPI red 0%[34.4 µM] and TsaE inh inactive.
Screening Cc1ccc(C(=O)OCC(=O)Nc2ccc3c(c2)OCO3)o1 returned ALOX15 inhib -3%, DNA Pol III inh -2%, BRCT inh green 1%, Tau filament bind -21%, BRCT PPI red 1% and TsaE inh inactive.
For CCOC(=O)N1CCN(c2cc3[nH]c(=S)[nH]c3cc2F)CC1 the results were ALOX15 inhib inconclusive, DNA Pol III inh 3%, BRCT inh green -6%, Tau filament bind -10%, BRCT PPI red -2% and TsaE inh inactive.
Screening CCc1ccc(CNc2ccc(O)cc2)cc1 returned ALOX15 inhib inconclusive, DNA Pol III inh -13%, BRCT inh green -3%, Tau filament bind 10µM*, BRCT PPI red -6% and TsaE inh inactive.
`NS(=O)(=O)c1ccc(N=Nc2cc3ccccc3c(C(=O)O)c2O)cc1` gave ALOX15 inhib -10%[11.4 µM], DNA Pol III inh -17%[11.4 µM], BRCT inh green -1%[15.4 µM], Tau filament bind 1.3µM*, BRCT PPI red 0%[15.4 µM] and TsaE inh inactive.
